CHO-K1 Ca PAM = M1 PAM counterscreen hit in parental CHO-K1 cells | AID 602247 | activation, % at 3 µM | hit rate 0.02% among 360,000 | ATP EC20, Fluo-8 calcium fluorescence; 0% at ATP EC20, 100% at ATP max;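 active means activation above the run cutoff, the mean activation of all test compounds plus 3 SD, cut at about 40% in these data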;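 further: peak over basal fluorescence ratio in a 140 s read after ATP addition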
M1 ag parental = nonselective activator or artifact in parental CHO-K1 cells; hit rate 0.48% among 360,000; Fluo-8 calcium fluorescence; scaled to maximal ATP response, vehicle zero; activation, % at 3 µM; AID 602248; in the data active means activation above about 15%;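 further: untransfected CHO-K1 host cells lacking M1 receptor as counterscreen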
M1 ag = activates human CHRM1 receptor. P11229. activation, % at 3 µM. hit rate 0.33% among 360,000. CHO-K1 hM1, Fluo-8 calcium fluorescence, agonist mode; 0% DMSO, 100% acetylcholine EC100. AID 588814;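 active means activation above the run's mean compound activation plus 3 SD, cut at about 16% in these data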;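 further: peak over basal fluorescence ratio within a 140 s kinetic read after compound addition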
Target sequence (P11229 whole entry, looked up): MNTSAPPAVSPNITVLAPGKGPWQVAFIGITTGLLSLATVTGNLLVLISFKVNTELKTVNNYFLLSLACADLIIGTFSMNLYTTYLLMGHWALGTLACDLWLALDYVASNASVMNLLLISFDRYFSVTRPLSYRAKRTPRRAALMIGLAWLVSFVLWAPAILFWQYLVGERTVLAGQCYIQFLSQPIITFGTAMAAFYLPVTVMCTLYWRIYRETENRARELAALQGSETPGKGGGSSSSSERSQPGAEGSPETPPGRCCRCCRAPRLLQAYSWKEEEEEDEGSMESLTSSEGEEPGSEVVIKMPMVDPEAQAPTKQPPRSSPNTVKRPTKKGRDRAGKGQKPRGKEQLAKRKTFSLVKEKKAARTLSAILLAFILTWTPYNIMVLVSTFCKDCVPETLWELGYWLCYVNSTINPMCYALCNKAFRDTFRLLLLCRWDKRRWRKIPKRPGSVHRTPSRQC
CHRM1 antagonist = blocks human M1 muscarinic receptor | P11229 | CHO-K1 hM1, Fluo-8 calcium fluorescence, ACh EC80 antagonist | inhibition, % at 3 µM | hit rate 1.3% among 360,000 | AID 588852;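 active means percent inhibition above its own plate's cutoff, namely the mean of that plate's compound wells plus 3 SD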;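 further: peak over basal fluorescence ratio during 140 s after agonist addition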
M1 PAM = human CHRM1 positive allosteric modulation. P11229. CHO-K1 hM1, Fluo-8 calcium fluorescence, ACh EC20; 0% = ACh EC20, 100% = maximal ACh. activation, % at 3 µM. hit rate 0.088% among 360,000. AID 588819; in the data active means activation above about 19%, passing the limit was not always enough
CHO-K1 Ca antag = counter-screen for M1 antagonists: effect in parental CHO-K1 cells | inhibition, % at 3 µM | hit rate 0.6% among 360,000 | ATP-induced calcium, Fluo-8 fluorescence | AID 602250;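 active means inhibition above a per-plate cutoff, the plate's mean sample inhibition plus 3 SD, cut at about 24% in these data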
A number is an active result; 0 = inactive; - = no result shown. In the library only some 2.3% were active in any assay of this set; here they are far more common.

SMILES	CHO-K1 Ca PAM	M1 ag parental	M1 ag	CHRM1 antagonist	M1 PAM	CHO-K1 Ca antag
C=CCn1c(SCC(=O)c2c(N)n(C)c(=O)n(C)c2=O)nnc1-c1ccoc1C	0	0	0	0	0	0
O=[N+]([O-])c1ccc(/C=C/C2=NN(c3ccccc3)C(c3ccco3)C2)o1 (stereo not drawn)	0	38.4	66.2	60.0	0	39.0
Cc1ccc(-n2c(C)nnc2SCC(=O)NNC(=O)c2ccco2)cc1	0	0	0	0	0	0
CCc1ccc(NC(=O)C(CC)c2ccccc2)cc1 (stereo not drawn)	0	19	26	0	0	0
NC(=O)c1ccsc1NC(=O)COC(=O)Cc1cccc2ccccc12	0	0	0	40	0	29
CCOc1ccccc1C(=O)NC1CC2CCCC(C1)N2Cc1ccc(C)cc1 (stereo not drawn)	0	0	0	43	0	0
CN(CC(=O)Nc1cccc(F)c1)C(=O)CSc1nc2ccccc2s1	0	0	0	0	0	0
O=C(NCc1ccccc1)C(c1ccc(F)cc1)N(Cc1cccs1)C(=O)c1cnccn1 (stereo not drawn)	0	0	0	0	0	0
Cc1ccc(Nc2nc3ccccc3nc2Nc2c(C)n(C)n(-c3ccccc3)c2=O)cc1	0	0	0	0	0	0
CCOC(=O)/C(=C/C=C1\Sc2cc(C)c(C)cc2N1CC)C(C)=O	0	22	51	33	0	0
CCCCn1c(N)c(N(CC)C(=O)c2cc(OC)cc(OC)c2)c(=O)[nH]c1=O	0	16	0	0	0	0
Cc1c(CCOC(=O)c2cc([N+](=O)[O-])cc([N+](=O)[O-])c2)sc[n+]1CC(=O)c1ccccc1	0	0	0	0	0	0
C[C@@H]1CN([C@@H](C)CO)C(=O)c2cc(Br)cnc2O[C@H]1CN(C)C(=O)Nc1ccc2c(c1)OCO2	0	0	0	0	0	0
COc1ccc(-n2nc(C(=O)NCC(=O)Nc3cc(OC)c(OC)c(OC)c3)c3ccccc3c2=O)cc1OC	0	0	0	30	0	0
O=S1(=O)CCC(NC(=S)Nc2ccccc2)C1 (stereo not drawn)	0	0	0	0	28.9	0
COc1ccc(/C=C/C2=CC(C)(C)NC(=S)N2)cc1OC	0	0	0	0	0	26
COc1ccc(C(CNc2ncnc3sccc23)N(C)C)cc1OC (stereo not drawn)	0	0	0	0	0	0
CC(C)C(NC(=O)OCc1ccccc1)C(=O)NC(Cc1ccc(O)cc1)C(=O)O (stereo not drawn)	0	0	0	0	0	0
CCc1cccc(C)c1NC(=S)NCC(c1cccnc1)N(C)C (stereo not drawn)	0	17	0	0	0	0
O=C(C1CCN(S(=O)(=O)c2cccc3nsnc23)CC1)N1CCn2c1nc1ccccc12	0	0	17	0	0	0
Cc1ccc(S(=O)(=O)CCSc2cccc(C(=O)Nc3ccccc3C(=O)O)c2)cc1	0	0	0	0	37	0
O=[N+]([O-])c1ccc(-c2cnc(SC(c3ccccc3)c3ccccc3)[nH]2)cc1	0	0	0	26	0	0
CC(C)[C@H](NC(=O)c1ccccc1)C(=O)NC1=NCCS1	0	0	0	0	0	0
CCc1nc2ccc(C(=O)NCCOc3ccc(OC)cc3)cn2c1N(CC)Cc1ccc(OC)c(OC)c1	0	0	0	0	0	0
CCOC(=O)CC1C(=O)NCCN1C(=O)c1ccc(Cl)c(Cl)c1 (stereo not drawn)	73.8	0	0	0	0	0
SMILES	CHO-K1 Ca PAM	M1 ag parental	M1 ag	CHRM1 antagonist	M1 PAM	CHO-K1 Ca antag
CC(C)NC(=O)c1ccc(CN2CCC(Cc3ccccc3)CC2)cc1	0	0	0	84.4	0	0
CCc1nc2c(OCCOc3ccc(F)cc3)cccn2c1N(C)C(=O)c1ccc(C)cc1	0	0	0	0	0	0
COc1ccc(C(c2nnnn2-c2ccc(OC)cc2)N2CCN(C/C=C/c3ccccc3)CC2)cc1 (stereo not drawn)	0	0	0	74	0	0
O=S1(=O)N[C@@H](Cc2ccccc2)COc2ccc(Cl)cc21	0	0	0	0	0	0
CCN1C/C(=C/c2ccc(OC)c(O)c2)C(=O)/C(=C/c2ccc(OC)c(O)c2)C1	0	0	0	0	0	0
COc1ccc(S(=O)(=O)N2CCOCC2)cc1NC(=O)c1cc2ccccc2o1	0	0	0	0	0	0
CC(C)(C)NC(=O)NC(=O)COC(=O)c1ccc(OC(F)(F)F)cc1	0	0	0	0	0	0
OCC[C@H]1C[C@@H](O)[C@H](O)[C@]2(CCc3ccccc3CO2)O1	0	0	18	0	0	0
CC(=O)c1ccccc1OCCCN1CCCCC1	0	0	0	38.1	0	0
CC(=O)c1ccc(S(=O)(=O)NCc2ccc(C(=O)NCC(c3ccccc3)N(C)C)cc2)cc1 (stereo not drawn)	0	0	0	25.0	0	0
Cc1ccc2c(c1)[C@H]1[C@H](CO2)[C@H](c2ccccc2)[C@]2(C)C(=O)Nc3cc(F)c(F)cc3C(=O)N12	0	0	0	41.5	0	0
COc1ccc(C(C)=O)cc1COC(=O)CNC(=O)c1ccc(Cl)cc1	0	0	0	0	0	29.3
COc1cc(/C=C(\C#N)C(=O)c2c[nH]c3ccccc23)cc(OC)c1O	0	19.4	22.6	0	0	0
COc1ccc(Nc2c3c(nc4ccccc24)CCC3)cc1	0	0	0	0	0	0
c1ccc(-c2csc3ncnc(NCCCN4CCOCC4)c23)cc1	0	0	0	0	0	0
Cc1cc(N2CCCCC2)nc(N2CCCCC2)n1	0	0	28.3	0	0	0
CC1CCCC(C)N1C(=O)c1ccc(S(=O)(=O)NCc2ccco2)cc1 (stereo not drawn)	0	19	0	0	0	0
O=C(O)c1nn(CC(=O)N2CCCCCC2)c(=O)c2ccccc12	0	16.3	0	0	0	0
CCOc1ccccc1N1CCN(C(=S)NC(=O)C23CC4CC(CC(C4)C2)C3)CC1	0	0	0	0	0	0
Cc1c(C(=O)OCC(=O)N2C(C)CCCC2C)oc2ccccc12 (stereo not drawn)	0	0	0	0	0	0
CC1(C)[C@H]2CC=C(CN3CCC(N4CCC(C(=O)N5CCCC5)CC4)CC3)[C@@H]1C2	0	0	0	61.9	0	0
O=C(Nc1ccc(N2CCOCC2)c(Cl)c1)c1ccc(Br)o1	0	0	0	41	0	0
Cc1cccc(C(=O)NN2S(=O)(=O)c3ccccc3S2(=O)=O)c1	0	0	0	32.9	0	0

Screening data deposited in PubChem BioAssay by The Scripps Research Institute Molecular Screening Center.
